From PubChem BioAssay (NCI)
The panel holds about 83,000 compounds, 20% with a hit somewhere; the sample as a whole holds those more often.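 48-hour exposure, single concentration, 96-well plates; percent growth endpoint where 0 means no net growth. Active: below 10.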 Unmarked numbers belong to inactive results. Calls of active or inactive are those of the source.

How the values were obtained:
Assay in all cases: NCI-60 one-dose screen, 48 h (100 = growth as untreated, 0 = no growth, -100 = all killed)
Details in all cases: 10 µM
DU-145 prostate = test system: DU-145 prostate
K-562 leukemia = test system: K-562 leukemia
MALME-3M melanoma = test system: MALME-3M melanoma
MDA-MB-231 breast = test system: MDA-MB-231 breast
RXF 393 renal = test system: RXF 393 renal
SF-268 CNS = test system: SF-268 CNS
SF-295 CNS = test system: SF-295 CNS
SF-539 CNS = test system: SF-539 CNS
M14 melanoma = test system: M14 melanoma
HCT-15 colon = test system: HCT-15 colon
SNB-75 CNS = test system: SNB-75 CNS
SNB-19 CNS = test system: SNB-19 CNS
U251 CNS = test system: U251 CNS
SK-MEL-5 melanoma = test system: SK-MEL-5 melanoma
UACC-62 melanoma = test system: UACC-62 melanoma
LOX IMVI melanoma = test system: LOX IMVI melanoma
SK-MEL-28 melanoma = test system: SK-MEL-28 melanoma
UACC-257 melanoma = test system: UACC-257 melanoma
HT29 colon = test system: HT29 colon
PC-3 prostate = test system: PC-3 prostate

SMILES | growth (DU-145 prostate) [%] | growth (K-562 leukemia) [%] | growth (MALME-3M melanoma) | growth (MDA-MB-231 breast) [%] | growth (RXF 393 renal) [%] | growth (SF-268 CNS) | growth (SF-295 CNS) [%] | growth (SF-539 CNS) [%] | growth (M14 melanoma) [%] | growth (HCT-15 colon) [%] | growth (SNB-75 CNS) [%] | growth (SNB-19 CNS) | growth (U251 CNS) | growth (SK-MEL-5 melanoma) | growth (UACC-62 melanoma) [%] | growth (LOX IMVI melanoma) [%] | growth (SK-MEL-28 melanoma) [%] | growth (UACC-257 melanoma) [%] | growth (HT29 colon) [%] | growth (PC-3 prostate) [%]
CCn1c2ccc(O)cc2c2c(C)c3c[n+](C)ccc3c(C)c21 | 53.7 | 60 | -20.4% (active) | 71.7 | 57.1 | -10.1% (active) | 13.6 | 12.1 | 51.8 | 81.2 | 31 | -3.45% (active) | 3.41% (active) | 7.6% (active) | 16.6 | 62.2 | 31.8 |  |  | 
C[C@]12CC[C@@H]3c4ccc(OS(=O)(=O)O)cc4CC[C@H]3[C@@H]1CC[C@@H]2NS(=O)(=O)c1ccc(-c2ccccc2)cc1 | 75.3 | 26.8 | 60.8% | 84.3 | 53.1 | 69.8% |  | 90.1 | 62.8 | 52.6 | 75.6 | 89.6% |  | 67.4% | 79.1 |  |  | 77.2 | 50 | 41
Clc1nc2ccccc2cc1Cn1nnc(Cc2ccccc2)n1 | 75.2 | 55.2 | 65.6% | 53.1 | 83.9 | 65.7% | 47.6 | 81.2 | 73.6 | 65 | 55.4 | 89.9% | 76.3% | 0.724% (active) | 51.7 | 53.6 | 84.7 |  | 71.5 | 
